# Sampled rows, rich in hits. Any-hit rate of the full collection: about 11%.
# HPGD block – HPGD (human) dehydrogenase inhibition | purified HPGD, NADH fluorescence kinetic, PGE2 substrate | Potency, µM, inactives show at the highest dose activity change, negative = inhibition, actives largely listed as inhibitors | 150,000 tested, 4.3% active | P15428; further: potency means the concentration at half of the fitted maximal effect
# Target sequence (P15428 whole entry, looked up): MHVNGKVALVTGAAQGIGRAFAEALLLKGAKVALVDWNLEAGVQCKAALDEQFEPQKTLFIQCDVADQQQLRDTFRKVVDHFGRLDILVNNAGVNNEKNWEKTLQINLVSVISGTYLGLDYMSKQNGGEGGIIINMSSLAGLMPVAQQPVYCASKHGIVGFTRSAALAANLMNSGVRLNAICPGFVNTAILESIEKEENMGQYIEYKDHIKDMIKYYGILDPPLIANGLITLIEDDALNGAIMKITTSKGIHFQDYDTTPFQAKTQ
#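 20 nM HPGD preincubated 15 min at room temperature with compound in 50 mM Tris-HCl pH 8, 0.01% Tween 20. Started with 1 mM NAD+ and 30 uM prostaglandin E2; NADH fluorescence (360/450 nm) read 5 times over 30-s intervals, last minus first.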
# PNC inhibitor – inhibitors of perinucleolar compartment assembly. 140,000 tested, 3.1% active. PC3M PTB-GFP, PNC prevalence imaging, 16 h; stronger effect = lower value. activity change (PNC), negative = inhibition, % at 10 µM;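 active means readout at or below -70, meaning at least 70% loss of cells showing the perinucleolar compartment, a nuclear body marking cancer cells; inconclusive means readout between -30 and a set limit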;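 further: plate controls were DMSO wells for no effect and camptothecin positive control wells for full effect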
#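 PC3M cells stably expressing PTB-GFP, 750–1000 cells/well, treated 16 h at 37 °C with compound (23 nl of library stock), in duplicate. After paraformaldehyde fixation and Hoechst stain, imaged at 20x; PNC prevalence scored by image analysis.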
# ALDH1A1 block – blocks purified human ALDH1A1 activity; AID 1030; 220,000 tested, 7.3% active; Purified ALDH1A1, NADH fluorescence, propionaldehyde substrate; P00352; Potency, µM (highest dose often 75.3 µM), without a hit: top-dose activity, negative = inhibition, most hits filed as inhibitors;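 further: potency means the concentration at half of the fitted maximal effect; plate controls were no enzyme wells and a reference inhibitor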
# An asterisk follows results filed as active; ? = inconclusive; / = not tested or not shown; ! = a repeat was not active; [ ] = another dose, or the depositor's remark. Unless noted, the call rests on the fitted dose curve; in most records, active means well fitted inhibition curve with a large enough effect (not every such curve was filed as active); inconclusive means small, poorly fitted or top-dose-only effect, or another doubt; inactive means no such curve, though single readings can be large or run the other way. Unless noted, on the % scale 0 is the no-effect control and ±100 the full control effect.
SMILES,HPGD block,PNC inhibitor,ALDH1A1 block
COc1cccc2cc(C(=O)NCCc3c[nH]c4ccccc34)c(=O)oc12,/,/,-3%
C/C(=N\NC(=O)c1ccc(CN2CCOCC2)cc1)c1ccc([N+](=O)[O-])cc1,-20%,?,?
O=C(N=C1c2ccccc2CN1c1ccc(F)c(Cl)c1)c1cccnc1Cl,-8%,54,1%
CCO[C@H](c1cc(OC)cc([N+](=O)[O-])c1OC)[C@H](C)/C=C\CC(=O)OC,/,/,2%[13.5 µM]
O=C(O)CCn1[nH]c(=O)ccc1=O,-11%,-100*,2%
COc1cccc(Cn2c(=O)c(-c3cn(C)c4ccccc34)nc3cncnc32)c1,/,/,0%
Nc1c(N=Nc2ccc(-c3ccc(N=Nc4cc(S(=O)(=O)O)c5ccccc5c4N)cc3)cc2)cc(S(=O)(=O)O)c2ccccc12,16µM*,/,25µM*
O=C(Nc1ccccc1)N1CCC2(CC1)CCN(C(=O)c1ccncc1)CC2,-2%,/,3%
CCc1ccc2c(c1)C1(C(=O)N2)N2CCCC2C(C(=O)c2ccc3ccccc3c2)C12C(=O)Nc1ccccc12 (stereo not drawn),-19%,27,-4%
COc1ccc(C2C(C(=O)NCCN(C)C)c3ccccc3C(=O)N2C)cc1OC (stereo not drawn),/,?,-3%
COC(=O)c1cc(NS(=O)(=O)c2ccc(NC(C)=O)cc2)cc(C(=O)OC)c1,-14%,-17,-1%
O=C(NCCCN1CCOCC1)c1sc2ccccc2c1Cl,/,/,-21%
O=C(CSC1=NCCN1)C1COc2ccccc2O1 (stereo not drawn),-30%,-3,1%
C#CCSC1=C(C#N)C(c2cccs2)C(C(=O)OCC)=C(C)N1 (stereo not drawn),-23%,24,25µM*
CC(C)NC(=S)NN=C1CCC(c2ccccc2)CC1 (stereo not drawn),/,/,1%
O=c1ccn(C2OC(COP(=O)(O)OP(=O)(O)OP(=O)(O)O)C(O)C2O)c(=O)[nH]1 (stereo not drawn),-9%,/,-1%
CCOCc1cnc(C)nc1NCC(=O)c1c(C)n(C)c2ccc(OC)cc12,-7%,6,32µM*
CCc1cccc(NC(=O)c2cc(S(=O)(=O)N(C)C)ccc2N2CCCC2)c1,/,/,7%
O=C(NCCc1ccncc1)Nc1ccc(Cl)c(Cl)c1,/,/,10%
CC(=O)Nc1ccc(S(=O)(=O)Nc2nc3ccc(C)cc3s2)cc1,-21%,?,-14%
Cc1ccc(-n2c(N)c(C(N)=O)sc2=S)cc1,7.9µM*,-5,4.5µM*
COc1ccc2c(c1)[N+](=O)C(/C(C)=N/NC(N)=S)=C(C)[N+]2=O,-19%,/,3.2µM*
Clc1cccc(Cl)c1/C=N\Nc1nccs1,7.9µM*,?,?
O=C(NC[C@@H](O)CO)c1c(I)c(C(=O)NC[C@@H](O)CO)c(I)c(N(CCO)C(=O)CO)c1I,-25%,/,-6%[20.9 µM]
COc1ccc(C(=O)CCC(=O)O)cc1,-8%,4,3%
SMILES,HPGD block,PNC inhibitor,ALDH1A1 block
CCC(CC)NC(=O)COC(=O)c1cc(Br)ccc1Cl,32µM*,?,4%
Cc1ccc(C(=O)CSc2nnc(-c3ccco3)n2C)cc1,/,/,5%
O=S(=O)(NCC1CCCO1)c1cnc(Cl)c(Br)c1 (stereo not drawn),-10%,?,?
C[C@H]1[C@H](C)CC[C@]2(C(=O)O)CC[C@]3(C)C(=CC[C@H]4[C@]3(C)C[C@@H](O)C3[C@](C)(CO)[C@H](O)[C@@H](O)C[C@]34C)[C@H]12 (stereo partly drawn),-3%,/,-10%[13.5 µM]
CCOC(=O)CNC(=O)Cn1cnc2c(nnn2-c2ccc(F)cc2)c1=O,-12%,21,4%
CC(C)NC(=O)/C=C/C(=O)O,/,/,24%
CC1(C)NC(C)(C)c2nonc2/C1=N\O,-4%,22,13µM*
O=C(/C=C/c1ccccc1Cl)Nc1ccc(-c2nnc3n2CCCCC3)cc1,4µM*,-6,-4%
Cc1cccc(NS(=O)(=O)c2cc(NC(=O)CC(=O)c3ccc([N+](=O)[O-])cc3)ccc2C)c1,/,/,-8%
CCOC(=O)CSc1nnnn1-c1cccc2ccccc12,25µM*,-12,1.8µM*
C/C(CC(=O)Nc1cc(Cl)ccc1C)=N\NC(N)=O,/,/,7%
COC(=O)C1=C(NC(=O)c2ccccc2[N+](=O)[O-])CCS1,/,/,3%
O=C(NCc1ccco1)C(c1cccnc1)N(C(=O)Cn1nnc2ccccc21)c1ccc(F)cc1 (stereo not drawn),2%,20,11%
CN1CCN(C(=O)c2ccc(CSc3nc4ccncc4n3Cc3ccc(F)cc3)cc2)CC1,16µM*,30,-2%
CC(O)C(NS(=O)(=O)c1ccc(Cl)cc1)C(=O)OCC(=O)N1CCN(c2ccccc2)CC1 (stereo not drawn),-4%,77,?
Cc1cccc(NS(=O)(=O)c2cccs2)c1,28µM*,12,9%
Cc1occc1C(=O)N1CCN(C(c2ccccc2)c2ccccc2)CC1,-22%,-27,?
COc1ccc(/C=C/C(=O)N2CCCc3ccccc32)cc1,11µM*,?,?
Cc1ccc(S(=O)(=O)NCCN=C(CN2CCCC2)NS(=O)(=O)c2ccc(C)cc2)cc1,1%,?,4.5µM*
c1ccc(N2CCN(Cc3cn4cccnc4n3)CC2)cc1,-9%,-15,6%
Cc1ccccc1NC(=O)C1CCCN1/C=C/C(=O)C(F)(F)F (stereo not drawn),/,?,8%
NC(=S)NNc1cccc(Cl)c1,-22%,17,1.6µM*
CN1CCN(c2ccc(-c3ccnn3C(=O)Nc3cccc(C(F)(F)F)c3)cc2)CC1,/,/,0%
O=C1CC(N2CCN(c3cccc(C(F)(F)F)c3)CC2)C(=O)N1c1ccc(F)cc1 (stereo not drawn),-23%,-21,-3%
O=C(Nc1ccc(Cl)c(S(=O)(=O)N2CCOCC2)c1)c1ccccc1-c1ccc(C(F)(F)F)cc1,-23%,21,?
SMILES,HPGD block,PNC inhibitor,ALDH1A1 block
Cc1ccc(/C=N/NC(=O)c2ccncc2)o1,-26%,-3,?
COc1ccc(S(=O)(=O)N(C)C)cc1NCC(=O)Nc1cccc(C#N)c1,/,/,20µM*
CN1CCN(Cc2c(O)ccc3occ(C(=O)c4ccccc4)c23)CC1,-5%,?,0%
O=C(NCC1CCCO1)C1CCN(S(=O)(=O)c2cccc3cccnc23)CC1 (stereo not drawn),-12%,-4,2%
Cc1csc(NC(=O)CSc2ncn(-c3ccccc3)n2)n1,-3%,3,6%
O=c1cc(N2CCc3ccccc3C2)[nH]c(=O)n1-c1ccccc1Cl,-15%,10,6.3µM*
Nc1ccc(-c2n[nH]c(=O)c3ccccc23)cc1N,-12%,-25,?
CCn1c(/C=C2/C(=O)N(C)c3ccccc32)nc2ccccc2c1=O,-39%,26,9.5µM*
CCOCCn1c(N2CCN(c3ccccc3)CC2)nc2c1c(=O)[nH]c(=O)n2C,/,/,-10%
O=C(/C=C/c1ccc(Cl)cc1Cl)N(Cc1ccc(Cl)cc1)C1CCS(=O)(=O)C1 (stereo not drawn),-8%,9,3%
COCCCn1c(SCC(=O)Nc2ccc3c(c2)OCCO3)nnc1-c1ccoc1C,-12%,23,?
CCc1cc(C(=O)N2CCCC(CNC(=O)c3ccc(-c4ccccc4)cc3)C2)no1 (stereo not drawn),/,/,-4%
COc1cc(NC(=O)c2cccc(Cl)c2)ccc1NC(=O)c1cccs1,/,/,14%
CC(C)NC(=O)COC(=O)c1ccc(Oc2ccccc2)cc1,-8%,?,?
CC(C)NC(=O)COc1ccc(OCc2ccccc2)cc1,/,/,2%
O=C(O)c1ccc(NC(=S)NC(=O)c2ccc(-c3ccccc3)cc2)cc1,/,/,8.9µM*
O=C(c1cccs1)N1CCN(Cc2ccccc2[N+](=O)[O-])CC1,-5%,-21,25µM*
